Assay outcomes deposited in PubChem BioAssay by National Center for Advancing Translational Sciences (NCATS).
This is one part of a sample in which hits are shown more often than they occur.
VACV mCherry inh: vaccinia inhibition (mCherry reporter); Vaccinia virus mCherry reporter infection, fluorescence; Potency, µM (doses to about 36.5 µM), for the others: at the top dose activity change, negative = inhibition, usual class: inhibitors; 310,000 tested, 0.63% active; AID 720579; calls by dose curve; tested in A549 cells; further: potency means the concentration at half of the fitted maximal effect; on the % scale 0 is the no-effect control and ±100 the full control effect; nearly all actives have a fitted effect of over 35% in size
LASV entry inh: blocks Lassa virus binding to or entry into cells | AID 540256 | Potency, µM (top dose mostly 37.9 µM), without a hit: at the highest dose activity change, negative = inhibition, usual class: inhibitors | Lassa virus pseudotype entry inhibition, cell reporter | 300,000 tested, 1.2% active; calls by dose curve; tested in HEK293 cells; further: potency means the concentration at half of the fitted maximal effect; on the % scale 0 is the no-effect control and ±100 the full control effect; nearly all actives have a fitted effect of over 50% in size
CHX counter: counter-screen for Shiga toxin inhibitors: cycloheximide protein synthesis inhibition; max response, %; cell reporter, cycloheximide protein synthesis inhibition counterscreen; 300,000 tested, 12% active; in the data active means max response mostly above about 13%, no sharp cut-off; inactive means mostly below about 14%; further: read at 38.3 µM for the half of the compounds with a filed dose; 0% is about no effect
VACV Venus inh: vaccinia inhibition (Venus reporter). Vaccinia virus Venus reporter expression, fluorescence. Potency, µM (highest dose often 36.5 µM), inactives show top-dose activity change, negative = inhibition, usual class: inhibitors. 330,000 tested, 0.46% active; calls by dose curve; tested in A549 cells; further: potency means the concentration at half of the fitted maximal effect; on the % scale 0 is the no-effect control and ±100 the full control effect; nearly all actives have a fitted effect of over 30% in size
Shiga inhibitor: blocks Shiga toxin action in Vero cells; Vero cells, Shiga toxin protein synthesis inhibition reporter; inhibition, % at 38.7 µM; 290,000 tested, 9.2% active; AID 2315; in the data active means inhibition mostly above about 28%, no sharp cut-off; inactive means mostly below about 43%; further: 0% is about no effect
Marburg entry inh: Marburg virus entry inhibition. AID 540276. Potency, µM (series often up to 37.8 µM), inactives show at the top dose activity change, negative = inhibition, usual class: inhibitors. Marburg virus pseudotyped entry inhibition, cell reporter. 300,000 tested, 1.8% active; calls by dose curve; tested in HEK293 cells; further: potency means the concentration at half of the fitted maximal effect; on the % scale 0 is the no-effect control and ±100 the full control effect
* hit, by the source's call; ! = a repeat was not active; [ ] = remark or other dose.

Results for O=C1C(Nc2ccccc2)=CC(c2ccc(O)cc2)N1c1ccccc1 (stereo not given) ?
VACV mCherry inh: inconclusive; CHX counter: 28*; VACV Venus inh: -8%; Shiga inhibitor: 45*

How did COC(=O)c1sc2ncccc2c1OCc1ccccc1Cl do in these assays?
LASV entry inh: -12%; CHX counter: -2; Shiga inhibitor: -13; Marburg entry inh: -1%

How did CC1CCCCN1C(=O)c1cc(-c2ccc3c(c2)OCO3)on1 (stereo not given) do in these assays?
VACV mCherry inh: 7%; LASV entry inh: inconclusive; CHX counter: 36*; VACV Venus inh: 2%; Shiga inhibitor: 89*; Marburg entry inh: inconclusive

Results for NC(=O)c1ncn([C@@H]2O[C@H](CO)[C@@H](O)[C@H]2O)n1 ?
VACV mCherry inh: -2%; LASV entry inh: 23µM*!; CHX counter: -4; VACV Venus inh: -4%; Shiga inhibitor: 2; Marburg entry inh: inconclusive

Results for Cc1nc2cc(NC(=O)[C@@H]3C[C@@H](Sc4ccccn4)CN3Cc3ccc4c(c3)OCCO4)ccc2s1 ?
VACV mCherry inh: 10%; VACV Venus inh: 5%

Results for Nc1c(SCCC(=O)O)ccc2c1C(=O)c1ccccc1C2=O ?
CHX counter: 21*; Shiga inhibitor: 36

How did O=C(Nc1nc2ccccc2[nH]1)C12CC3CC(CC(C3)C1)C2 do in these assays?
LASV entry inh: inconclusive; CHX counter: 40*; VACV Venus inh: -29%; Shiga inhibitor: 63; Marburg entry inh: inconclusive

How did Cc1cccc(-c2cccc(-c3cc(=O)oc4cc5c(cc34)OCO5)c2)c1 do in these assays?
CHX counter: 9; Shiga inhibitor: inactive

What do the screens show for `COC(=O)C1=C(C)N(C)C(=O)NC1c1c(O)ccc2ccccc12` (stereo not given)?
VACV mCherry inh: -10%; LASV entry inh: 1%; CHX counter: -2; VACV Venus inh: -4%; Shiga inhibitor: -12; Marburg entry inh: inconclusive

What do the screens show for `COc1cc(NC2c3ccccc3C(=O)N2c2ccc(C)cn2)cc(OC)c1OC` (stereo not given)?
VACV mCherry inh: inconclusive; LASV entry inh: -21%; CHX counter: 48*; VACV Venus inh: -1%; Shiga inhibitor: 118*; Marburg entry inh: -35%

What do the screens show for `COc1cc2c(cc1OC)C13CCN4CC5CCOC6CC(=O)N2C1C6C5CC43` (stereo not given)?
VACV mCherry inh: -15%; LASV entry inh: -2%[46.1 µM]; VACV Venus inh: -21%; Marburg entry inh: 0%[46.1 µM]

How did Oc1oc(-c2ccccc2)nc1/C=N/c1ccccn1 do in these assays?
VACV mCherry inh: inactive; LASV entry inh: 20%; CHX counter: -2; VACV Venus inh: -13%; Shiga inhibitor: 10; Marburg entry inh: inconclusive

What do the screens show for `CC(=O)Nc1ccccc1NC(=O)C/C(C)=N/NC(=O)c1cccnc1`?
VACV mCherry inh: -11%; LASV entry inh: 20%[46.1 µM]; CHX counter: 14; VACV Venus inh: 3%; Shiga inhibitor: 48*; Marburg entry inh: -20%[46.1 µM]

What do the screens show for `CCCNC(=O)c1cc(-c2ccc(OC)cc2)on1`?
LASV entry inh: inconclusive; CHX counter: 51*; Shiga inhibitor: 70*; Marburg entry inh: 10µM*

How did C#CCNC(=O)C1=C[C@@H](c2ccc(Br)cc2)C[C@@H](OCCCCO)O1 do in these assays?
VACV mCherry inh: -14%; CHX counter: 13*; VACV Venus inh: -12%; Shiga inhibitor: 35*

Results for O=C1c2ccccc2CN1CCNC(=S)NC1CCCCC1 ?
VACV mCherry inh: inactive; LASV entry inh: 11%; CHX counter: 31*; VACV Venus inh: 2%; Shiga inhibitor: 45*; Marburg entry inh: inconclusive

What do the screens show for `O=C(CNS(=O)(=O)c1cccc(Cl)c1)OCc1csc(-c2ccccc2)n1`?
VACV mCherry inh: -12%; LASV entry inh: 4%; CHX counter: 14; VACV Venus inh: 2%; Shiga inhibitor: -9; Marburg entry inh: 1%

Results for O=C(Nc1cccc2ccccc12)c1ccco1 ?
VACV mCherry inh: inactive; VACV Venus inh: 11%

What do the screens show for `COc1ccc(-n2nc(C(=O)Nc3cc(C)c(Cl)cc3OC)c3c4ccccc4n(C)c3c2=O)cc1`?
VACV mCherry inh: 8%; LASV entry inh: 29%[46.1 µM]; VACV Venus inh: 12%; Marburg entry inh: 1%[46.1 µM]

What do the screens show for `O=C(Nc1cccc(C(=O)Nc2cccc(Br)c2)c1)c1ccccc1`?
CHX counter: 12; Shiga inhibitor: 20

How did NS(=O)(=O)c1ccc(NC(=O)Nc2cccc(Cl)c2)cc1 do in these assays?
VACV mCherry inh: -11%; LASV entry inh: inconclusive; CHX counter: 19*; VACV Venus inh: -11%; Shiga inhibitor: 25; Marburg entry inh: 0%

Results for Cc1ccc(/C=C/C(=O)NCc2ccncc2)cc1 ?
VACV mCherry inh: inactive; LASV entry inh: inconclusive; CHX counter: 12; VACV Venus inh: inconclusive; Shiga inhibitor: 23; Marburg entry inh: inconclusive

How did CC(C)(C)OC(=O)N1Cc2ccccc2C[C@H]1C(=O)NCC(=O)Nc1ccc2c(c1)OCCO2 do in these assays?
CHX counter: 52*; Shiga inhibitor: 114*

What do the screens show for `Cc1ccc2onc(CC(=O)Nc3cc(F)ccc3F)c2c1`?
VACV mCherry inh: -12%; LASV entry inh: 2%[46.1 µM]; VACV Venus inh: -9%

Results for N#Cc1nc(-c2cccc3ccccc23)oc1N1CCCCC1 ?
VACV mCherry inh: inactive; LASV entry inh: 11%; CHX counter: 22*; VACV Venus inh: -10%; Shiga inhibitor: 44; Marburg entry inh: inconclusive

Results for COc1cccc(C(=O)Nc2nc(-c3ccc4c(c3)OCO4)cs2)c1 ?
VACV mCherry inh: -23%; CHX counter: 3; VACV Venus inh: -27%; Shiga inhibitor: 16

Results for Cc1csc(N/N=C\c2cccnc2)n1 ?
VACV mCherry inh: inactive; LASV entry inh: 5%; CHX counter: 58*; VACV Venus inh: 1%; Shiga inhibitor: 91*; Marburg entry inh: 22%[46.1 µM]

How did FC(F)Sc1nc2ccccc2[nH]1 do in these assays?
VACV mCherry inh: -30%; LASV entry inh: -2%; CHX counter: 0; VACV Venus inh: -2%; Shiga inhibitor: -2; Marburg entry inh: 0%[14.2 µM]

How did COc1cc(C2CC(c3ccccc3)=NN2c2ccccc2)ccc1OCC(=O)O (stereo not given) do in these assays?
VACV mCherry inh: inactive; LASV entry inh: 1%[46.1 µM]; CHX counter: -5; VACV Venus inh: 1%; Shiga inhibitor: -1; Marburg entry inh: 0%[46.1 µM]

How did CCOC(=O)c1ccc(NC(=S)NNC(=O)C2(C)CC2(Cl)Cl)cc1 (stereo not given) do in these assays?
LASV entry inh: 7%; CHX counter: 15; VACV Venus inh: -20%; Shiga inhibitor: active; Marburg entry inh: 17%

How did O=C(CCC(=O)Nc1ccc(Cl)cc1)N/N=C/c1ccc2c(c1)OCO2 do in these assays?
VACV mCherry inh: -4%; LASV entry inh: inconclusive; CHX counter: -2; VACV Venus inh: -7%; Shiga inhibitor: -13; Marburg entry inh: 8%

What do the screens show for `CCOc1ccc(CCNC(=O)c2ccc(C)c(-n3cnc4cccnc43)c2)cc1`?
VACV mCherry inh: -12%; LASV entry inh: -20%[46.1 µM]; VACV Venus inh: -14%
